Data from PubChem BioAssay (NCI).
This is part of a sample that, as a whole, favours compounds with a hit. Of some 79,000 tested, about 15% had one in any assay. Unmarked numbers belong to inactive results. Activity calls are given as the source filed them. Rule as the data show it: active = growth inhibition above about 70%; inactive = the rest.

How the values were obtained:
[1] = NCI Yeast Anticancer Drug Screen. Data for the rad50 strain (AID 155);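 also: 0% = growth of vehicle-only cultures of the same strain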; conditions: S. cerevisiae rad50 strain growth inhibition; at 50.0 µM; active compounds read high
Outline: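 DNA repair mutant yeast, compound exposure, growth read-out; inhibition is taken relative to vehicle.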

[2] = NCI Yeast Anticancer Drug Screen. Data for the mec2-1 strain (AID 157); conditions: S. cerevisiae mec2-1 strain, at 50.0 µM, active compounds read high
Outline: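 Cells of the genetically defined mec2-1 yeast strain are incubated with test compound. Inhibition of growth is calculated against vehicle-treated controls.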

[3] = NCI Yeast Anticancer Drug Screen. Data for the sgs1 mgt1 strain (AID 161);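 also: 0% = growth of cultures given vehicle only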; conditions: S. cerevisiae sgs1 mgt1 strain, at 50.0 µM, active compounds read high
Outline: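 Mutant yeast exposed to compound; growth scored against vehicle-only wells.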

[4] = NCI Yeast Anticancer Drug Screen. Data for the cln2 rad14 strain (AID 165);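 also: 0% = growth equal to vehicle treated cultures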; conditions: S. cerevisiae cln2 rad14 strain, at 50.0 µM, active compounds read high
Outline: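 The screen exposed genetically defined yeast (cln2 rad14) to test compounds and scored growth inhibition relative to vehicle-treated controls.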

[5] = NCI Yeast Anticancer Drug Screen. Data for the bub3 strain (AID 167); conditions: S. cerevisiae bub3 mutant strain, at 50.0 µM, active compounds read high
Outline: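 In this screen, a yeast mutant lacking normal mitotic checkpoint function is challenged with compound. Relative growth versus vehicle gives the inhibition value.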

[6] = NCI Yeast Anticancer Drug Screen. Data for the mlh1 rad18 strain (AID 175); conditions: S. cerevisiae mlh1 rad18 strain growth inhibition; at 50.0 µM; active compounds read high
Outline: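 Compound-treated yeast growth, normalised to vehicle controls. Strain bears defined DNA repair mutations.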

Row | Structure (SMILES) | growth inhibition [1] | growth inhibition [2] | growth inhibition [3] | growth inhibition [4] | growth inhibition [5] | growth inhibition [6]
1 | CC1(C)CNC(C)(C)CN1 | -4.45% | -11.8% | 4.35% | 1.1% | 17.5% | -18%
2 | Nc1ccc(I)cn1 | -3.35% | 5.7% | -3.65% | -11.7% | 14.6% | -3.95%
3 | Nc1nc(SCC(=O)c2ccc(F)cc2)sc1C(=O)c1ccc(F)cc1 | -9.75% | 6.9% | 1.4% | 1.3% | -0.9% | 14%
4 | O=P1(O)c2ccccc2CSCc2ccccc21 | 24.4% | -7.35% | -11.8% | -2.8% | -2.65% | -31.8%
5 | Cn1c(=O)c2nc(SC3CCCCC3)n(C)c2n(C)c1=O | -12.7% | -9.05% | -9.85% | -28.3% | 4.5% | -15.3%
6 | O=C1C2=C(OCO2)C(=O)C2=C1OCO2 | 2.65% | 20.8% | 21.1% | 3.7% | 9.95% | 3.2%
7 | O=C1c2ccccc2-c2nnsc21 | -20.7% | -14.4% | 2.3% | -12.6% | -6.2% | 19.5%
8 | CSC1(C)C(=O)Nc2ccc(C(F)(F)F)cc21 (stereo unspecified) | 9.35% | 4.8% | -0.05% | 17.7% | -6.15% | 0.1%
9 | Cc1cccc(N=C2NC(=O)C(CC(=O)Nc3ccccc3Cl)S2)c1 (stereo unspecified) | -16.8% | -35.8% | 12.8% | 7.45% | 0.95% | -1.55%
10 | CN(Cc1cnc2nc(N)nc(N)c2n1)c1ccc(C(=O)NC(CCC(=O)OCc2cc3c(cc2Cl)OCO3)C(=O)OCc2cc3c(cc2Cl)OCO3)cc1 (stereo unspecified) | 16.9% | 58.3% | 42% | 44.6% | -8.6% | 46.2%
11 | CCC[n+]1ccc(CCS(=O)(=O)c2ccc(N)cc2)cc1 | 6.15% | -6.55% | 1.9% | -6% | 21.4% | -16.7%
12 | COC(=O)CC1C(OC)OC23CCC1C2(C)CCC1C3CCC2CC(OC(C)=O)CCC21C (stereo unspecified) | 28.1% | 3% | 13.8% | -30.2% | -1.7% | 8.5%
13 | COc1ccc(C2c3cc4c(cc3OC3(N5CCCC5)CCCC23)OCO4)c(OC)c1 (stereo unspecified) | 0.85% | -6.8% | -1.5% | 14.2% | 15.2% | 11.6%
14 | NC(CCc1ccc2c(c1)OCO2)C(=O)O (stereo unspecified) | 5.35% | -11.8% | -3.55% | -47% | -5.8% | 22.9%
15 | CCC1(C)N=C(N)Nc2nc3ccccc3n21 (stereo unspecified) | -9.95% | 0.35% | -7.65% | -28.6% | 0.4% | -18.2%
16 | CSc1ncc2c(n1)-c1ccccc1OC2N1CCOCC1 (stereo unspecified) | -4.95% | 8.1% | -1.65% | -9.55% | -18.4% | 40.7%
17 | NC(=O)N/N=C/c1cccc2ccccc12 | 24.2% | 9.05% | -8.8% | 6.35% | 4.05% | -0.7%
18 | NC(C(=O)O)C(C(F)(F)F)C(F)(F)F (stereo unspecified) | 0.95% | -15.2% | 4.5% | 1.55% | -15.7% | 6.5%
19 | Cc1ccccc1NN | 29.1% | 7.05% | -2.3% | -2.6% | 4% | 7.6%
20 | CCNC(=S)NCC | -11.2% | -28.8% | 20.6% | 6.7% | 0.4% | 17.5%
21 | Cc1ncc(CO)c(/C=N\Nc2ccc([N+](=O)[O-])cc2[N+](=O)[O-])c1O | -21.4% | 19.2% | 9.7% | -17.7% | 11.3% | 13.9%

Row | Structure (SMILES) | growth inhibition [1] | growth inhibition [2] | growth inhibition [3] | growth inhibition [4] | growth inhibition [5] | growth inhibition [6]
22 | CSC(=S)c1ccc(NSc2ccccc2[N+](=O)[O-])cc1 | 7.6% | 23.6% | 46.8% | 14% | 20.4% | 33.8%
23 | CCCCc1ccc(NC(=O)c2cccnc2)cc1 | 3% | 14.4% | 36.5% | 15.2% | -3.4% | 27.6%
24 | COCCCNC(=O)C1=C(C)NC(C)=C(C(=O)NCCCOC)C1 | -49% | -64.2% | -10.7% | 3.6% | -11.2% | -50.6%
25 | CC(C)(C)c1ccc(O)c(C(c2cc(C(C)(C)C)ccc2O)c2cc(C(C)(C)C)ccc2O)c1 | 97.2% (active) | 98.7% (active) | 98% (active) | 97.6% (active) | 96.5% (active) | 96.8% (active)
26 | CC(=O)OC1=NCC(OC(C)=O)=NC1 | 5.2% | 13.9% | 2.25% | -16.9% | 2.65% | 6.5%
27 | c1csc(-c2nccc3ccccc23)c1 | 1.6% | 2.3% | -19.2% | 2.2% | 7.7% | 10.6%
28 | COc1cc2c(c(OC)c1OC)-c1ccc(OC)c(=O)cc1C(NC(=S)Nc1ccccc1)CC2 (stereo unspecified) | 96.5% (active) | 96.8% (active) | 96.8% (active) | 93.5% (active) | 95.6% (active) | 96.5% (active)
29 | CC(=O)OCC(=O)[C@@]1(O)CC[C@H]2[C@@H]3CCC4=CC(=O)CC[C@]4(C)[C@H]3C(=O)C[C@@]21C | -25.1% | -23.6% | -6.85% | 4.2% | -17.9% | -21.3%
30 | O=C(NNC(=O)c1ccc(Cl)cc1Cl)c1ccccc1 | -13.8% | 0.2% | -4.75% | -9.9% | -9.2% | -7.8%
31 | COC(=O)CC1C=CC(OC)[C@@]2(C)C(=O)C=C(C)C(=O)[C@@H]12 (stereo partly specified) | 4.85% | -1.95% | 18.6% | -16.6% | 3.8% | 3.15%
32 | O=C1C2C3C=CC(C2C(=O)N1COP(=O)(O)O)C1C2C(=O)N(COP(=O)(O)O)C(=O)C2C31 (stereo unspecified) | 2.1% | 0.3% | 0.95% | 19.1% | -11.2% | -14.1%
33 | N#CC(C(=O)CCCC(=O)Nc1ccc(Cl)cc1Cl)c1ccccc1 (stereo unspecified) | -39% | -13.6% | -6.95% | 13.2% | -16% | -28.1%
34 | Fc1cccc(Cl)c1/C=N\N=C1c2ccccc2-c2ccccc21 | -8.1% | 21.9% | -22.4% | -20.1% | -57.8% | -15.8%
35 | CCN(CCO)CCCC(C)Nc1ccnc2cc(Cl)ccc12 (stereo unspecified) | -43.2% | -66.5% | -33.4% | -132% | -45.9% | -63.4%
36 | O=C(Cc1ccccc1)c1ccc(N2CCOCC2)cc1 | 21.5% | -19.2% | 11.5% | 13.2% | 26.1% | 25.7%
37 | O=C(C(=O)c1cc(-c2ccccc2)nc2ccc3ccccc3c12)c1ccccc1 | -24.3% | -5.65% | -1.05% | 13.9% | 30.1% | 14.3%
38 | Nc1nc2nc(Br)[nH]c2c(=O)[nH]1 | -5.5% | -7.9% | -29.3% | -17.2% | -14.2% | -33.9%
39 | C=C(CN(C)C)C(=O)c1ccccc1OC | 35.7% | 30.1% | 44.8% | -25.9% | 35.3% | 18.8%
40 | CC[N+](CC)(CC)C[Si](C)(C)C | 5.05% | 5.7% | 12.1% | 2.4% | 12% | -6%
41 | Nc1ccc(OCCc2c(N)nc(N)nc2N)cc1 | -1.2% | 7.15% | 12.4% | -4.05% | 22.7% | 9.7%
